# Laboratory results reported in PubChem BioAssay (Tox21).
# Records with an inconclusive call do not appear. A number with no mark means an inactive call. Active and inactive are the calls of the source. Calls come from the whole dose curve; as a rule, active = well fitted curve in the direction sought with a large enough effect in the repeat runs; inconclusive = weak or mixed curves; inactive = no such curve, though single readings can be large; an effect the other way counts as inactive or inconclusive.
# Target: Nuclear receptor subfamily 1 group I member 2 (Homo sapiens) (UniProt O75469)
# Experiment: Human pregnane X receptor (PXR) small molecule agonists, qHTS assay (AID 1346982); note: nearly all actives have a fitted effect of over 35% in size; note: potency is the fitted concentration of half-maximal effect
# Conditions: PXR-Luc HepG2, CYP3A4 luciferase reporter, 24 h; series mostly up to 92.4 µM; activation: at the top concentration
# Summary of the method: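 PXR-Luc HepG2 cells (CYP3A4 promoter-driven luciferase) were seeded in medium with 5% charcoal-stripped FBS, left 5 hr at 37 C, then exposed to compounds in DMSO for 24 hr. Luminescence was read after ONE-Glo addition.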
# % is set by controls: 0 for no effect and ±100 for the full control effect.
# Chain of Nuclear receptor subfamily 1 group I member 2 (Homo sapiens) (O75469 whole entry, looked up): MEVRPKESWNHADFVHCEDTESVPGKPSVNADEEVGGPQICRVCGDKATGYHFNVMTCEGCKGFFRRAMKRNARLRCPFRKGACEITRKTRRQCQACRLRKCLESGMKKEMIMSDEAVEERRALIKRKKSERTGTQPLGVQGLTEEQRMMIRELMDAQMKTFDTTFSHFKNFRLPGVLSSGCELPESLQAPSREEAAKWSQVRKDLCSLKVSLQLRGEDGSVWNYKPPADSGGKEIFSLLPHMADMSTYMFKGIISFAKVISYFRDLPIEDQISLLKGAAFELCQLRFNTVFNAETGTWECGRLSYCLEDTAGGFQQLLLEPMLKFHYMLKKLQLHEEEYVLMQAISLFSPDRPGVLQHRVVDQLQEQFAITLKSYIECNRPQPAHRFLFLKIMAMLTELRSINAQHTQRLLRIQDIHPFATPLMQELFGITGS
SMILES,Potency,activation
c1ccc(B(c2ccccc2)c2ccccc2)cc1,30.6 µM (active),
CCCCCCCCCCCCCBr,,-2.25%
CC(C)COC(=O)c1ccccc1,,2.89%
CCOc1ccccc1OCC1CNCCO1 (stereo not drawn),,-4.07% [at 42.5 µM]
CC1=NN(c2ccc(S(=O)(=O)O)cc2)C(=O)C1,,11%
COC(=O)CCCCC(=O)O,,2.12%
CCCCC1CCC(O)CC1 (stereo not drawn),,8.53%
Cc1ccnc(N)c1,,-2.39%
CC(C)[C@H]1CC[C@H](C)C[C@@H]1O,55.4 µM (active),
O=Cc1ccccc1Cl,,0.579%
CN(C)CCN(C)CCO,,0.752%
CC(CO)(CO)CO,,-13.6%
CCCCCCCCCOC(=O)c1ccccc1C(=O)OCCCCCCCCC,19.3 µM (active),
O=C(O)CONC(=O)c1ccccc1,,1.09%
C=C(C)c1cccc(C(C)(C)N=C=O)c1,4.33 µM (active),
COC(=O)c1ccccc1C(=O)O,,-9.55%
O=C1CCC(=O)N1Cl,,4.52%
CCCCCC/C=C/C(=O)OC,,-0.123%
Nc1nnnn1-c1ccccc1,,-3.26% [at 42.5 µM]

SMILES,Potency,activation
CC1OCCC1=O (stereo not drawn),,8.7%
CC1(C)Cc2cccc(N)c2O1,34.4 µM (active),
C=C(C)[C@@H]1CC=C(C)CC1,,13.1%
C=CC/C=C/C,,1.51%
O=C(O)CCCCCC(=O)O,,6.79%
C/C=C(\C)C(C)=O,,13%
CCC(C)C(=O)OCCc1ccccc1 (stereo not drawn),,2.55%
COP(=O)(O)OP(=O)(O)OC,,9.88%
CCC(=O)Oc1ccc2c(c1)CC[C@@H]1[C@@H]2CC[C@@]2(C)[C@H]1C[C@@H](OC(=O)CC)[C@@H]2OC(=O)CC,,-0.905% [at 42.5 µM]
Cc1ccc(N)cc1S(=O)(=O)O,61.1 µM (active),
O=C(Cl)c1ccccc1[N+](=O)[O-],,14.1%
CC(=O)OC1CCCCC1C(C)(C)C (stereo not drawn),,13.3%
CC1c2ccccc2CN1NC(=O)c1ccc(Cl)c(S(N)(=O)=O)c1 (stereo not drawn),,-1.56% [at 42.5 µM]
CCC(C)OC(C)CC (stereo not drawn),,-0.987%
O=C(CCCl)NCCc1ccccc1,,12.8% [at 42.5 µM]
NCC1(Cc2noc(=O)[nH]2)CCCCC1,,-8.21%
CC(Oc1cc(Cl)ccc1Cl)C(=O)O (stereo not drawn),,27.1%
CCOc1cccc(N)c1,,23.2%

# Target: Cytochrome P450 2D6 (Homo sapiens) (UniProt P10635)
# Experiment: Cytochrome P450 Family 2 Subfamily D Member 6 (CYP2D6) small molecule antagonists: luciferase reporter qHTS assay (AID 1671196); note: nearly all actives have a fitted effect of over 50% in size
# Conditions: P450-Glo CYP2D6 enzyme assay, luciferin luminescence, 1 h; series mostly up to 115 µM; activity change, negative = inhibition: at the top concentration
# Summary of the method: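 CYP2D6 enzyme–substrate mix was held with compound for 10 min at room temperature, then NADPH regeneration solution was added and the reaction ran 1 h at room temperature. Luciferin product was detected by luminescence after 20 min with detection reagent.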
# Chain of Cytochrome P450 2D6 (Homo sapiens) (P10635 whole entry, looked up): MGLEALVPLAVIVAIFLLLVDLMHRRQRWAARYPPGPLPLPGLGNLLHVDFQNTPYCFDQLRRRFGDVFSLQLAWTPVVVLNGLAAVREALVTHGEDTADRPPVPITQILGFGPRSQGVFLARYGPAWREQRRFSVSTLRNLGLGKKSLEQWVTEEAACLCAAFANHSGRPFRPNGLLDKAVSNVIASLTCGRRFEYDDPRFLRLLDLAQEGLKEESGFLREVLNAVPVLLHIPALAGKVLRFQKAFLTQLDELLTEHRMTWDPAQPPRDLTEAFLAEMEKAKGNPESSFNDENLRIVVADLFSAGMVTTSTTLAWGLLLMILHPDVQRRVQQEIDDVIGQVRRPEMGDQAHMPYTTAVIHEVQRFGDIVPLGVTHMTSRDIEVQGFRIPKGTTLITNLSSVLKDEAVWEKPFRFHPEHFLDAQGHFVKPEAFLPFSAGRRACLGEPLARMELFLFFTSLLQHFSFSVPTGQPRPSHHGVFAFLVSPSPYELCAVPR
row,SMILES,"activity change, negative = inhibition"
1,COC(=O)c1ccccc1C(=O)O,-16.1%
2,CC1c2ccccc2CN1NC(=O)c1ccc(Cl)c(S(N)(=O)=O)c1 (stereo not drawn),-15.1% [at 53 µM]
3,NCC1(Cc2noc(=O)[nH]2)CCCCC1,-25.6%

# Target: Cytochrome P450 2C19 (Homo sapiens) (UniProt P33261)
# Experiment: Cytochrome P450 Family 2 Subfamily C Member 19 (CYP2C19) small molecule antagonists: luciferase reporter qHTS assay (AID 1671197); note: nearly all actives have a fitted effect of over 65% in size; note: potency is the fitted concentration of half-maximal effect
# Conditions: P450-Glo CYP2C19 enzyme, luciferin luminescence, 1 h; series mostly up to 115 µM; activity change, negative = inhibition: at the top concentration
# Summary of the method: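 P450-Glo CYP2C19 system: enzyme-substrate mix with compound 10 min at room temperature, then NADPH regeneration solution, 1 h at 37C. Proluciferin-to-luciferin conversion detected by luminescence after 20 min with detection reagent; ketoconazole as positive control.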
# Chain of Cytochrome P450 2C19 (Homo sapiens) (P33261 whole entry, looked up): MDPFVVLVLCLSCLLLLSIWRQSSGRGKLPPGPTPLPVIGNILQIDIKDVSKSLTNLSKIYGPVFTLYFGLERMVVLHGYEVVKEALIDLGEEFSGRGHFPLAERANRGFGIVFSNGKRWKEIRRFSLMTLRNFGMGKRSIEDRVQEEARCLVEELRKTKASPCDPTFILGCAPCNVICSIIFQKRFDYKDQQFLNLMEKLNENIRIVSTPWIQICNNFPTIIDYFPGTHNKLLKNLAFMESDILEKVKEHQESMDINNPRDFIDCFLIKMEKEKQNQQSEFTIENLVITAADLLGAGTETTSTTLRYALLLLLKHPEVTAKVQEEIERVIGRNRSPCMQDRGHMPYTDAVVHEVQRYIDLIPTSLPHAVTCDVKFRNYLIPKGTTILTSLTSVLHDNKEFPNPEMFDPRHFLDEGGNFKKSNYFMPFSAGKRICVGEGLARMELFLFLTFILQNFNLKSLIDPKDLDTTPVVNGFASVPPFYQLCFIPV
SMILES,Potency,"activity change, negative = inhibition"
c1ccc(B(c2ccccc2)c2ccccc2)cc1,17.8 µM (active),
CCCCCCCCCCCCCBr,70.8 µM (active),
CC(C)COC(=O)c1ccccc1,,-9.13%
CCOc1ccccc1OCC1CNCCO1 (stereo not drawn),,5.38% [at 52.9 µM]
CC1=NN(c2ccc(S(=O)(=O)O)cc2)C(=O)C1,79.6 µM (active),
COC(=O)CCCCC(=O)O,,23.7%
CCCCC1CCC(O)CC1 (stereo not drawn),,20.3%
Cc1ccnc(N)c1,,13.5%
CC(C)[C@H]1CC[C@H](C)C[C@@H]1O,,30.5%
O=Cc1ccccc1Cl,,21.8%
CN(C)CCN(C)CCO,,-3.19%
CC(CO)(CO)CO,,9.47%
CCCCCCCCCOC(=O)c1ccccc1C(=O)OCCCCCCCCC,39.8 µM (active),
O=C(O)CONC(=O)c1ccccc1,,-0.0741%
C=C(C)c1cccc(C(C)(C)N=C=O)c1,17.8 µM (active),
O=C1CCC(=O)N1Cl,,2.33%
CCCCCC/C=C/C(=O)OC,,-3.4%

SMILES,Potency,"activity change, negative = inhibition"
Nc1nnnn1-c1ccccc1,,1.44% [at 52.9 µM]
CC1OCCC1=O (stereo not drawn),,24%
CC1(C)Cc2cccc(N)c2O1,17.8 µM (active),
C=C(C)[C@@H]1CC=C(C)CC1,,-10.7%
C=CC/C=C/C,,-1.15%
O=C(O)CCCCCC(=O)O,,-23.7%
C/C=C(\C)C(C)=O,,9.25%
CCC(C)C(=O)OCCc1ccccc1 (stereo not drawn),,-16.5%
COP(=O)(O)OP(=O)(O)OC,,-11.5%
CCC(=O)Oc1ccc2c(c1)CC[C@@H]1[C@@H]2CC[C@@]2(C)[C@H]1C[C@@H](OC(=O)CC)[C@@H]2OC(=O)CC,27.5 µM (active),
Cc1ccc(N)cc1S(=O)(=O)O,79.6 µM (active),
O=C(Cl)c1ccccc1[N+](=O)[O-],72.7 µM (active),
CC(=O)OC1CCCCC1C(C)(C)C (stereo not drawn),,0.405%
CCC(C)OC(C)CC (stereo not drawn),,18.8%
O=C(CCCl)NCCc1ccccc1,,-7.4% [at 52.9 µM]
CC(Oc1cc(Cl)ccc1Cl)C(=O)O (stereo not drawn),,-11.4%
CCOc1cccc(N)c1,6.3 µM (active),

# Target: Cytochrome P450 2C9 (Homo sapiens) (UniProt P11712)
# Experiment: Cytochrome P450 Family 2 Subfamily C Member 9 (CYP2C9) small molecule antagonists: luciferase reporter qHTS assay (AID 1671198); note: nearly all actives have a fitted effect of over 50% in size; note: potency is the fitted concentration of half-maximal effect
# Conditions: P450-Glo CYP2C9 enzyme assay, luciferin luminescence; series mostly up to 115 µM; activity change, negative = inhibition: at the top concentration
# Summary of the method: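 P450-Glo proluciferin substrate with CYP2C9 enzyme; 10 min RT preincubation, then NADPH regeneration 1 h at 37C; luciferin detection reagent 20 min RT, luminescence in relative luminescence units.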
# Chain of Cytochrome P450 2C9 (Homo sapiens) (P11712 whole entry, looked up): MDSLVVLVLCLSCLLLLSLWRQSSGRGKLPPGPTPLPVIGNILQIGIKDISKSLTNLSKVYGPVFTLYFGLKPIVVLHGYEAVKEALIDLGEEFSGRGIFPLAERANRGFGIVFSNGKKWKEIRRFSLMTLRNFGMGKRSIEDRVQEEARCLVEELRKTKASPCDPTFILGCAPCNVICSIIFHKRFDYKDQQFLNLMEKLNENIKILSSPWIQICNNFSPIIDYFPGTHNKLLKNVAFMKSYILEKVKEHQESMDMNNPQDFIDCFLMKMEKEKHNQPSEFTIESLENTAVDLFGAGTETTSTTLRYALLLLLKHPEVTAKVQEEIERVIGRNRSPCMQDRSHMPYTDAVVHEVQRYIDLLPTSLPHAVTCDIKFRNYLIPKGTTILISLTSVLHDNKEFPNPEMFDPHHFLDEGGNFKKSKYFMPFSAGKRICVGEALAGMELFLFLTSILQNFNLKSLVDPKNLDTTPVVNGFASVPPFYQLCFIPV
SMILES,Potency,"activity change, negative = inhibition"
c1ccc(B(c2ccccc2)c2ccccc2)cc1,31.7 µM (active),
CCCCCCCCCCCCCBr,,-4.6%
CC(C)COC(=O)c1ccccc1,,-4.8%
CCOc1ccccc1OCC1CNCCO1 (stereo not drawn),,0.469% [at 53 µM]
CC1=NN(c2ccc(S(=O)(=O)O)cc2)C(=O)C1,,-17.4%
COC(=O)CCCCC(=O)O,,-11.4%
CCCCC1CCC(O)CC1 (stereo not drawn),,-8.79%
Cc1ccnc(N)c1,,18.3%
CC(C)[C@H]1CC[C@H](C)C[C@@H]1O,,-0.307%
O=Cc1ccccc1Cl,,-4.61%
CN(C)CCN(C)CCO,,-8.03%
CC(CO)(CO)CO,,-5.11%
CCCCCCCCCOC(=O)c1ccccc1C(=O)OCCCCCCCCC,39.8 µM (active),
O=C(O)CONC(=O)c1ccccc1,,-8.45%
C=C(C)c1cccc(C(C)(C)N=C=O)c1,15.9 µM (active),
O=C1CCC(=O)N1Cl,,5.49%
CCCCCC/C=C/C(=O)OC,,-17.1%

SMILES,Potency,"activity change, negative = inhibition"
Nc1nnnn1-c1ccccc1,,0.941% [at 53 µM]
CC1OCCC1=O (stereo not drawn),,-6.77%
CC1(C)Cc2cccc(N)c2O1,11.2 µM (active),
C=C(C)[C@@H]1CC=C(C)CC1,,-8.24%
C=CC/C=C/C,,-2.66%
O=C(O)CCCCCC(=O)O,,-6.98%
C/C=C(\C)C(C)=O,,-1.09%
CCC(C)C(=O)OCCc1ccccc1 (stereo not drawn),,-12.8%
COP(=O)(O)OP(=O)(O)OC,,-11.7%
CCC(=O)Oc1ccc2c(c1)CC[C@@H]1[C@@H]2CC[C@@]2(C)[C@H]1C[C@@H](OC(=O)CC)[C@@H]2OC(=O)CC,24.5 µM (active),
Cc1ccc(N)cc1S(=O)(=O)O,63.3 µM (active),
O=C(Cl)c1ccccc1[N+](=O)[O-],,-15.2%
CC(=O)OC1CCCCC1C(C)(C)C (stereo not drawn),,-6.64%
CCC(C)OC(C)CC (stereo not drawn),,17.6%
O=C(CCCl)NCCc1ccccc1,,-9.44% [at 53 µM]
CC(Oc1cc(Cl)ccc1Cl)C(=O)O (stereo not drawn),71 µM (active),
CCOc1cccc(N)c1,7.93 µM (active),
